According to PubChem BioAssay (Tox21):
Calls of active or inactive are those of the source. Unless noted, the call rests on the fitted dose curve; in most records, active means well fitted curve in the direction sought with a large enough effect in the repeat runs; inconclusive means weak or mixed curves; inactive means no such curve, though single readings can be large; an effect the other way counts as inactive or inconclusive.

Key:
[1] = qHTS assay for small molecules that induce genotoxicity in human embryonic kidney cells expressing luciferase-tagged ATAD5 (AID 651632); further: nearly all actives have a fitted effect of over 15% in size
In short: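 HEK293T cells carrying a luciferase reporter tagged to ATAD5 were exposed to compound or DMSO vehicle for 16 hr at 37C, 5% CO2. Amplite was added, and after 30 min at room temperature luciferase activity was read as a marker of ATAD5 induction.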

[2] = qHTS assay for small molecules that induce genotoxicity in human embryonic kidney cells expressing luciferase-tagged ATAD5 - cell viability (AID 651634; calls by dose curve; further: nearly all actives have a fitted effect of over 25% in size; further: potency means the concentration at half of the fitted maximal effect)
In short: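 HEK293T cells expressing luciferase-tagged ATAD5 were exposed to compound or DMSO for 15.5 hr at 37C, 5% CO2. Viability was then read as live-cell protease activity by CellTiter-Fluor fluorescence after 30 min at 37C.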

[3] = qHTS assay for small molecule disruptors of the mitochondrial membrane potential (AID 720635); further: potency means the concentration at half of the fitted maximal effect
In short: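 HepG2 cells exposed to compound 1 hr at 37C, then Mito-MPS dye 30 min. Ratio read of aggregate (540/590 nm) versus monomer (490/535 nm) fluorescence.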

[4] = qHTS assay to test for compound auto fluorescence at 460 nm (blue) in HepG2 cell free culture (AID 720685)
In short: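 Compound (23 nL) or DMSO pinned into cell-free MEM with 10% FBS; blue fluorescence read at 405/460 nm excitation/emission, expressed as auto-fluorescence equivalency to triamterene.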

[5] = target: Glucocorticoid receptor (Homo sapiens) (UniProt P04150); assay: qHTS assay to identify small molecule antagonists of the glucocorticoid receptor (GR) signaling pathway (AID 720692; active means well fitted inhibition curve with a large enough effect in the signal ratio in the repeat runs, not every such curve was filed as active; inconclusive means weak or mixed curves, or effect the other way; inactive means no such curve, though single readings can be large or run the other way; the % refers to the signal ratio)
Glucocorticoid receptor (Homo sapiens), sequence (P04150 whole entry, looked up): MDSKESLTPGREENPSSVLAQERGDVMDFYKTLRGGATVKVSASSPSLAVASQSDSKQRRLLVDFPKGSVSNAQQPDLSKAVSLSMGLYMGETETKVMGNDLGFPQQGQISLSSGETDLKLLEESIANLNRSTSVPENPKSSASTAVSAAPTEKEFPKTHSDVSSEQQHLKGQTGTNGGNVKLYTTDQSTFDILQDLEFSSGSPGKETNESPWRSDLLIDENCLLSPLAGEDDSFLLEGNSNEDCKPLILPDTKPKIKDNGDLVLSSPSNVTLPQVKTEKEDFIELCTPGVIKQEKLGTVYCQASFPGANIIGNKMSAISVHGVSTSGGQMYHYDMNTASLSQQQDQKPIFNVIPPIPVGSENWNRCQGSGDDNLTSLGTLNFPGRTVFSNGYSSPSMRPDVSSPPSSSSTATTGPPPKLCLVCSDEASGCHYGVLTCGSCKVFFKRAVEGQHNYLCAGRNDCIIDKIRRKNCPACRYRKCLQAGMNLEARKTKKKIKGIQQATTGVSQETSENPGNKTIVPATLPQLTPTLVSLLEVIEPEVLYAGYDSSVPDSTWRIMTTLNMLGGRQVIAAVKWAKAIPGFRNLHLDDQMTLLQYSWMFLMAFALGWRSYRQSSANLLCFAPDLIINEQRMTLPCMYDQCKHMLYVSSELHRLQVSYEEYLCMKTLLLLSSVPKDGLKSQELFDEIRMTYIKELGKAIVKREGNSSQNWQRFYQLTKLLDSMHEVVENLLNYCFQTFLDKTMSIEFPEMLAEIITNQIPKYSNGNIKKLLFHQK
In short: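 GR-bla HeLa cells (beta-lactamase reporter under glucocorticoid response element) were pre-plated 4 h at 37 C, treated with compounds plus 5 nM dexamethasone (final) for 18 h, then read by LiveBLAzer B/G FRET fluorescence after 2 h.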

[6] = qHTS assay for identifying genotoxic compounds that show differential cytotoxicity against isogenic chicken DT40 cell lines with known DNA damage response pathways - wild type cell line (AID 743012); further: nearly all actives have a fitted effect of over 60% in size; further: potency means the concentration at half of the fitted maximal effect
In short: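 Parental DNA repair-proficient DT40 cells, 300 per well, were pre-incubated ~0.5 h at 37 C/5% CO2, pin-dosed with compounds in DMSO, then incubated 40 h. Viability was read as CellTiter-Glo luminescence after 30 min at room temperature.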

[7] = qHTS assay for identifying genotoxic compounds that show differential cytotoxicity against isogenic chicken DT40 cell lines with known DNA damage response pathways - Rev3 mutant cell line (AID 743014); further: nearly all actives have a fitted effect of over 55% in size; further: potency means the concentration at half of the fitted maximal effect
[8] = qHTS assay to identify small molecule antagonists of the androgen receptor (AR) signaling pathway using the MDA cell line - cell viability counter screen (AID 743041; further: nearly all actives have a fitted effect of over 45% in size)
In short: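 MDA-kb2 AR-luc cells (MMTV-luciferase, AR/GR responsive) treated with compounds plus R1881 agonist for 16 h at 37C. CellTiter-Fluor added at 15.5 h; fluorescence read after 30 min in the same wells.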

[9] = qHTS assay to identify small molecule antagonists of the thyroid receptor (TR) signaling pathway - cell viability counter screen (AID 743064); further: nearly all actives have a fitted effect of over 50% in size; further: potency means the concentration at half of the fitted maximal effect
In short: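 In-well cytotoxicity read by CellTiter-Fluor (30 min, 37 C) following 23.5 h exposure of GH3 cells bearing a TRE-luciferase sensor. Compounds were added alongside 1 nM (final) T3 to drive TR transactivation.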

[10] = qHTS assay to identify small molecule antagonists of the thyroid receptor (TR) signaling pathway (AID 743065); further: nearly all actives have a fitted effect of over 55% in size; further: potency means the concentration at half of the fitted maximal effect
In short: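 GH3.TRE-Luc rat pituitary cells (two TREs driving luciferase) were dosed with compound, then stimulated with 1 nM T3 (final) for 23.5 h at 37 C. ONE-Glo luminescence was the read-out, with CellTiter-Fluor fluorescence as the cytotoxicity counter-screen.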

[11] = tested on: thyroid hormone receptor (rat, GH3 cells); assay: qHTS assay to identify small molecule agonists of the thyroid receptor (TR) signaling pathway (AID 743066; calls by dose curve; further: potency means the concentration at half of the fitted maximal effect)
[12] = target: Estrogen receptor (Homo sapiens) (UniProt P03372); assay: qHTS assay to identify small molecule antagonists of the estrogen receptor alpha (ER-alpha) signaling pathway (AID 743069; active means well fitted curve in the direction sought with a large enough effect in the signal ratio in the repeat runs, not every such curve was filed as active; inconclusive means weak or mixed curves, or effect the other way; inactive means no such curve, though single readings can be large or run the other way; the % refers to the signal ratio; further: potency means the concentration at half of the fitted maximal effect)
Estrogen receptor (Homo sapiens), sequence (P03372 whole entry, looked up): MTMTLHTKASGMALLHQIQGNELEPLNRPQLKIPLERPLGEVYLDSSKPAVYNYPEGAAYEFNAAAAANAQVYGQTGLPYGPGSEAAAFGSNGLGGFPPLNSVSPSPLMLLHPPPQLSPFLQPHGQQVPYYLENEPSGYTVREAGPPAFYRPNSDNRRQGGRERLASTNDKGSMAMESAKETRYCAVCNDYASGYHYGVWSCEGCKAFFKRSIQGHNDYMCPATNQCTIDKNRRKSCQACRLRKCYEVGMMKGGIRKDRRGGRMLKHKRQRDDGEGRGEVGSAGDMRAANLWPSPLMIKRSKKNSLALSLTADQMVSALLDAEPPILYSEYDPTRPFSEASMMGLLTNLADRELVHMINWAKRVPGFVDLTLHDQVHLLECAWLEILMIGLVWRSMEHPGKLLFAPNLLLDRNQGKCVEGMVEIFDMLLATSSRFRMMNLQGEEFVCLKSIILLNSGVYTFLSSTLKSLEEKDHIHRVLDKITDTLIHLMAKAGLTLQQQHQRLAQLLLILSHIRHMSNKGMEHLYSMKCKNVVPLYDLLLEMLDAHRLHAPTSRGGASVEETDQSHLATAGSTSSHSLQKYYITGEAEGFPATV
In short: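 HEK293 ER-alpha-UAS-bla GripTite cells, held overnight in 2% charcoal-stripped FBS, 5,000 cells/well, preincubated 4 h, then compound plus 17beta-estradiol for 18 h at 37C. Beta-lactamase read by LiveBLAzer B/G FRET substrate, 2 h at room temperature.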

[13] = target: Estrogen receptor (Homo sapiens) (UniProt P03372); assay: qHTS assay to identify small molecule agonists of the estrogen receptor alpha (ER-alpha) signaling pathway (AID 743075; calls by dose curve; further: potency means the concentration at half of the fitted maximal effect)
[14] = target: Estrogen receptor (Homo sapiens) (UniProt P03372); assay: qHTS assay to identify small molecule agonists of the estrogen receptor alpha (ER-alpha) signaling pathway using the BG1 cell line (AID 743079); further: nearly all actives have a fitted effect of over 20% in size; further: potency means the concentration at half of the fitted maximal effect
[15] = qHTS assay to identify small molecule antagonists of the estrogen receptor alpha (ER-alpha) signaling pathway using the BG1 cell line (AID 743080; calls by dose curve; further: series mostly up to about 70 µM; nearly all actives have a fitted effect of over 25% in size)
In short: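 Antagonist mode: compounds in DMSO were pinned onto BG1-Luc-4E2 cells alongside 17beta-estradiol agonist, incubated 21.5 h, and ERE-driven luciferase measured with ONE-Glo. Cytotoxicity was multiplexed using CellTiter-Fluor fluorescence.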

[16] = qHTS assay to identify small molecule antagonists of the estrogen receptor alpha (ER-alpha) signaling pathway using the BG1 cell line - cell viability counter screen (AID 743081);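 further: compound given together with 17beta-estradiol as the ER stimulus; series mostly up to about 70 µM; nearly all actives have a fitted effect of over 45% in size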
[17] = target: Peroxisome proliferator-activated receptor gamma (Homo sapiens) (UniProt P37231); assay: qHTS assay to identify small molecule agonists of the peroxisome proliferator-activated receptor gamma (PPARg) signaling pathway (AID 743094; active means well fitted activation curve with a large enough effect in the signal ratio in the repeat runs, not every such curve was filed as active; inconclusive means weak or mixed curves, or effect the other way; inactive means no such curve, though single readings can be large or run the other way; the % refers to the signal ratio)
Peroxisome proliferator-activated receptor gamma (Homo sapiens), sequence (P37231 whole entry, looked up): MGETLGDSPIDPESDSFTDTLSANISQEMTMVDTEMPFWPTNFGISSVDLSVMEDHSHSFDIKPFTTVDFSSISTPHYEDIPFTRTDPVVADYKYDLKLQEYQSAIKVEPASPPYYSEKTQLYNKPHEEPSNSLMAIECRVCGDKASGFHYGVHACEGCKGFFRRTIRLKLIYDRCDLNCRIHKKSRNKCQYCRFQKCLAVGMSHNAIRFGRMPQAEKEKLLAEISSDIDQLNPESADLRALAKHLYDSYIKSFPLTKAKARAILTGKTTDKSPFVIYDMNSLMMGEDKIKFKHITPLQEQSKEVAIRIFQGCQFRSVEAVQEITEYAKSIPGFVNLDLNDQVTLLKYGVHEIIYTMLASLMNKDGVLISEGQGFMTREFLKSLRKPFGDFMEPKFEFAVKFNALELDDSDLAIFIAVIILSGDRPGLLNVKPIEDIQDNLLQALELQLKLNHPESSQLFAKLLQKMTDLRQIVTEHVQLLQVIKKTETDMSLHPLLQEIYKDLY
In short: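 GeneBLAzer PPARg UAS-bla HEK293H cells carrying a stably integrated beta-lactamase reporter were pre-incubated 5 h at 37C, then exposed to compounds in DMSO for 17 h at 37C; LiveBLAzer B/G FRET substrate was added for 1 h at room temperature and fluorescence read.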

[18] = qHTS assay to identify small molecule phospholipidosis (PLD) inducers (AID 1259344; active means well fitted curve in the direction sought with a large enough effect; inconclusive means small, poorly fitted or top-dose-only effect, or another doubt; inactive means no such curve, though single readings can be large; an effect the other way counts as inactive or inconclusive)
In short: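 HepG2 cells, 900/well, treated with compound plus LipidTOX Red for 24 h at 37 C; amiodarone positive and DMSO negative controls. Fixed with paraformaldehyde/Hoechst, then high-content imaging scored LipidTOX pit count and integrated intensity per well and per cell.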

[19] = qHTS assay for small molecule agonists of the p53 signaling pathway (AID 651631; calls by dose curve; further: nearly all actives have a fitted effect of over 15% in size; further: potency means the concentration at half of the fitted maximal effect)
In short: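 Readout was fluorescence from the LiveBLAzer FRET substrate, applied for 2 h at room temperature after 16 h compound exposure at 37 °C. Cells were the p53RE-bla HCT-116 line, with beta-lactamase driven by p53 response elements.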

[20] = qHTS assay to test for compound auto fluorescence at 535 nm (green) in HEK293 cells (AID 720680)

Measured: Potency

O=P1(N(CCCl)CCCl)NC(OO)CCO1 (configuration not stated)
active: [7] 13.3 µM
not listed: [19] | [20]
inactive: all other assays above

COc1ccc(OC)c([C@@H](O)[C@H](C)N)c1
active: [11] 29.8 µM
not listed: [18]
inactive: all other assays above

Oc1ccc2c3c1O[C@H]1[C@@H](O)CC[C@@]4(O)[C@@H](C2)N(CC2CCC2)CC[C@]314
not listed: [1] | [3] | [12] | [15] | [18] | [19]
inactive: all other assays above

C[N+]1([O-])[C@@H]2CC(OC(=O)[C@H](CO)c3ccccc3)C[C@H]1[C@@H]1O[C@@H]12 (some centres not stated)
not listed: [18] | [19]
inactive: all other assays above

F/C(COc1ccc2c(c1)[nH]c1ccccc12)=C1/CN2CCC1CC2
inactive: [1] | [2] | [20] | [8] | [13] | [14]
active: [7] 8.41 µM | [9] 7.5 µM | [10] 8.41 µM | [12] 19 µM [inhibitor]

C[C@]12CC[C@H]3[C@@H](CCC4=C(O)C(=O)CC[C@@H]43)[C@@H]1CC[C@@H]2OC(=O)CCC1CCCC1
active: [13] 0.952 µM [inconclusive] | [14] 0.119 µM
not listed: [2] | [5] | [12] | [18] | [20]
inactive: all other assays above

CCN(CC)CCO[C@H]1CC[C@@]2(C)C(=CC[C@@H]3[C@@H]2CC[C@]2(C)C(=O)CC[C@@H]32)C1
active: [6] 1.33 µM | [7] 0.531 µM | [10] 21.1 µM
not listed: [1] | [4] | [5] | [18] | [19]
inactive: all other assays above

O[C@H]1[C@H]2[C@H](O)CCCN2C[C@H]1O
not listed: [1] | [6] | [7] | [16] | [18] | [19]
inactive: all other assays above

CCON=O
not listed: [1] | [14] | [18] | [19]
inactive: all other assays above

COc1ccc2c3c1O[C@H]1[C@@H](O)C=C[C@H]4[C@@H](C2)NCC[C@@]341
not listed: [18]
inactive: all other assays above

O=c1[nH]cc(N(CCCl)CCCl)c(=O)[nH]1
active: [19] 21.1 µM
not listed: [3] | [4] | [5] | [7] | [18]
inactive: all other assays above

CC(=O)[C@H]1CC[C@H]2[C@@H]3CC[C@@H]4C[C@H](O)CC[C@]4(C)[C@H]3CC[C@]12C
active: [10] 13.3 µM | [13] 26.8 µM [activator] | [14] 29.8 µM
not listed: [2] | [3] | [5] | [7] | [9] | [15] | [18]
inactive: all other assays above

CC[N+](C)(CC)CCOC(=O)C(O)(c1ccccc1)c1ccccc1
not listed: [2] | [6] | [18]
inactive: all other assays above

Cc1cc(C)cc(C(=O)OC2C[C@H]3CC[C@@H](C2)N3C)c1 (some centres not stated)
active: [6] 2.98 µM | [7] 1.88 µM | [10] 18.8 µM
not listed: [2] | [3] | [5] | [9] | [17] | [18] | [19]
inactive: all other assays above

C=C[C@H]1CN2CC[C@H]1C[C@H]2[C@H](OC(=O)OCC)c1ccnc2ccc(OC)cc12
inactive: [19] | [1] | [2] | [4] | [5] | [8] | [10] | [11] | [16] | [17]

CC(=O)O[C@H]1C[C@H](O[C@H]2[C@@H](O)C[C@H](O[C@H]3[C@@H](O)C[C@H](O[C@H]4CC[C@@]5(C)[C@H](CC[C@@H]6[C@@H]5C[C@@H](O)[C@]5(C)[C@@H](C7=CC(=O)OC7)CC[C@]65O)C4)O[C@@H]3C)O[C@@H]2C)O[C@H](C)[C@H]1O[C@@H]1O[C@H](CO)[C@@H](O)[C@H](O)[C@H]1O
inactive: [1] | [20] | [4] | [9] | [10] | [11] | [16]
active: [2] 0.168 µM | [3] 0.75 µM | [6] 0.75 µM | [7] 0.75 µM
